Among the test systems are TNNI3K; TRKB; TRPM6; TSSK1B; TSSK3; TTK; TXK.
Holding throughout (details): concentration: 1 μM, replicates: in singlicate; n = 1
The test system of a further assay is T1, TRKA.
T1 construct: gene NTRK1

Another assay concerns T2, TRKC.
T2 construct: gene NTRK3

For assay [1], the system named is TYK2(JH1domain-catalytic).
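Also: KINOMEscan kinase panel screen.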

`O=c1[nH]cc(-c2ccc(N3CCOCC3)cc2)c2sc(-c3cn[nH]c3)cc12` [GSK2276055]: the “%Inh” value in the assay with TNNI3K stood at 0%; in the assay on TRKA, 0%; with TRKB it was 0%; in the assay with TRKC, 0%; in the assay on TRPM6, 0%; in the assay with TSSK1B, 18%. Besides, the “%Inh” value with TSSK3 was determined as 13%; with TTK, 22%; in the assay on TXK, 76%; in assay [1], 23%.

Take `COc1cccc(C(=O)Nc2cccc(Oc3ccc4nc(NC(=O)C5CC5)cn4n3)c2)c1`: the “%Inh” value is reported as 87% in the assay on TNNI3K; 0% in the assay with TRKA; 0% in the assay on TRKB; 0% in the assay with TRKC; 17% with TRPM6; 6% with TSSK1B. In addition, the “%Inh” value with TSSK3 stood at 0%; in the assay with TTK, 13%; with TXK it was 37%; in assay [1] it was 0%.

For the compound `O=C(Nc1n[nH]c2cc(-c3ccoc3)ccc12)C1CC1` [SB-738481], the “%Inh” value in the assay on TNNI3K is on record as 0%; in the assay on TRKA, 30%; in the assay with TRKB, 25%; in the assay with TRKC, 49%; in the assay on TRPM6, 0%; with TSSK1B, 0%. Further, the “%Inh” value in the assay on TSSK3 came to 0%; in the assay with TTK, 0%; in the assay with TXK, 20%; in [1] it was 51%.

`Cl.Cl.NCC(NC(=O)c1cc(-c2ccccc2)c(-c2ccnc3[nH]ccc23)s1)c1ccccc1` (stereo not shown) [GSK1321561]: the “%Inh” value with TNNI3K was 18%; in the assay on TRKA, 58%; in the assay with TRKB it was 26%; in the assay on TRKC it was 6%; in the assay with TRPM6, 28%; in the assay on TSSK1B it was 0%. The “%Inh” value in the assay with TSSK3 came out at 18%; in the assay with TTK, 0%; in the assay with TXK, 45%; in assay [1], 20%.

In the case of `COc1cc(Nc2nccc(-c3c(-c4cccc(NC(=O)c5c(F)cccc5F)c4)nn4ncccc34)n2)cc(OC)c1OC` [GSK327238], the “%Inh” value in the assay with TNNI3K is recorded as 55%; with TRKA, 48%; in the assay on TRKB, 0%; in the assay on TRKC, 0%; in the assay with TRPM6, 54%; with TSSK1B, 11%. Further, the “%Inh” value in the assay with TSSK3 turned out to be 19%; in the assay on TTK, 10%; in the assay with TXK it was 93.6%; in [1], 88%.

`Oc1cc(Nc2ccnc3cc(I)ccc23)ccc1F` [GW552771]: the “%Inh” value worked out at 2% in the assay on TNNI3K; 0% with TRKA; 23% with TRKB; 26% with TRKC; 26% with TRPM6; 6% in the assay with TSSK1B. For the same compound, the “%Inh” value turned out to be 13% with TSSK3, 0% in the assay with TTK, 94.5% in the assay on TXK and 32% in assay [1].

`Cl.Cl.NCC(C(=O)Nc1cc(Br)c(-c2ccnc3[nH]ccc23)s1)c1ccccc1` (stereo not shown) [GSK1269851]: the “%Inh” value with TNNI3K was found to be 12%; in the assay on TRKA it was 19%; in the assay with TRKB, 28%; with TRKC it was 31%; with TRPM6 it was 7%; in the assay with TSSK1B it was 21%. The “%Inh” value was found to be 4% in the assay on TSSK3, 0% with TTK, 0% in the assay with TXK and 22% in [1].

For `CC(=O)N1CCN(c2ccc(Nc3nccc(-c4sc(C(C)C)nc4-c4cccc(NS(=O)(=O)c5cccc(Cl)c5)c4)n3)cn2)CC1` [GSK1660437], the “%Inh” value with TNNI3K is 22%; in the assay with TRKA, 45%; in the assay on TRKB, 0%; in the assay on TRKC it was 0%; with TRPM6, 41%; with TSSK1B it was 10%. Also, the “%Inh” value in the assay with TSSK3 turned out to be 4%; with TTK, 56%; in the assay with TXK it was 20%; in [1], 29%.

Regarding `COc1cccc(NC(=O)NC2CCN(c3ccnc(Nc4cc(OC)c(OC)c(OC)c4)n3)C2)c1` (stereo not shown) [GSK1379763], the “%Inh” value with TNNI3K is given as 0%; in the assay on TRKA, 54%; in the assay with TRKB, 63%; in the assay with TRKC, 89%; with TRPM6 it was 3%; in the assay on TSSK1B, 3%. For the same compound, the “%Inh” value in the assay with TSSK3 was determined as 20%; with TTK, 5%; in the assay with TXK, 1%; in [1] it was 20%.

In the case of `O=C(Nc1n[nH]c2nc(-c3ccc(O)cc3)ccc12)C1CC1` [SB-710363], the “%Inh” value in the assay with TNNI3K was 0%; in the assay on TRKA, 26%; in the assay on TRKB it was 0%; in the assay with TRKC, 41%; with TRPM6, 0%; with TSSK1B, 0%. In addition, the “%Inh” value turned out to be 37% with TSSK3, 0% in the assay on TTK, 0% with TXK and 9% in assay [1].

In the case of `O=C(NC1CCN(c2ccnc(Nc3ccc(F)cc3)n2)C1)c1cc2ccccc2s1` (stereo not shown) [GSK1379716], the “%Inh” value with TNNI3K was determined as 4%; with TRKA, 10%; in the assay with TRKB, 0%; in the assay with TRKC it was 8%; in the assay on TRPM6, 22%; in the assay with TSSK1B, 5%. Besides, the “%Inh” value is on record as 19% in the assay on TSSK3, 17% in the assay on TTK, 8% in the assay on TXK and 2% in assay [1].

`FC(F)(F)c1ccc(/C=C/c2cncnc2Nc2ccc3[nH]c(Cc4ccccc4)nc3c2)cc1` [GW709199]: the “%Inh” value with TNNI3K is listed as 0%; in the assay with TRKA, 0%; in the assay on TRKB, 8%; in the assay on TRKC, 0%; in the assay with TRPM6, 0%; in the assay with TSSK1B, 0%. The “%Inh” value with TSSK3 is on record as 0%; with TTK, 0%; in the assay on TXK it was 0%; in [1], 41%.

`COc1ccc(Nc2nccc(NCCNC(=O)c3cc4ccccc4s3)n2)cc1` [GSK1379896]: the “%Inh” value came out at 13% in the assay with TNNI3K; 18% in the assay with TRKA; 0% in the assay on TRKB; 0% with TRKC; 34% in the assay with TRPM6; 0% in the assay with TSSK1B. Besides, the “%Inh” value in the assay on TSSK3 is 20%; in the assay with TTK, 0%; with TXK, 0%; in assay [1], 25%.

On to `CN(C)Cc1ccc(-c2ccc3c(Nc4ccc(Oc5ccccn5)cc4)ccnc3c2)o1` [GW567148], for which the “%Inh” value in the assay on TNNI3K is given as 0%; with TRKA it was 100%; in the assay with TRKB, 31%; in the assay on TRKC it was 35%; with TRPM6 it was 52%; with TSSK1B, 0%. Also, the “%Inh” value stood at 6% in the assay with TSSK3, 0% with TTK, 0% in the assay with TXK and 30% in assay [1].

On to `COC(=O)Nc1nc2ccc(Oc3ccc(NC(=O)Nc4cc(C(F)(F)F)ccc4F)cc3)cc2n1C.Cl` [GW692089], for which the “%Inh” value is recorded as 72% in the assay on TNNI3K; 100% in the assay with TRKA; 84% in the assay with TRKB; 96.5% with TRKC; 0% in the assay on TRPM6; 0% with TSSK1B. Moreover, the “%Inh” value is 0% in the assay on TSSK3, 17% with TTK, 0% in the assay on TXK and 26% in [1].

`CN1CCN(CCCNc2nccc(-c3c(-c4ccc(F)cc4)nn4cc(C(F)(F)F)ccc34)n2)CC1` [GW621581]: the “%Inh” value in the assay with TNNI3K is 0%; with TRKA it was 0%; with TRKB, 11%; with TRKC, 5%; in the assay on TRPM6, 1%; in the assay with TSSK1B it was 0%. Moreover, the “%Inh” value with TSSK3 turned out to be 0%; in the assay with TTK it was 0%; in the assay with TXK, 14%; in [1] it was 28%.
